Assay outcomes as filed in PubChem BioAssay.
SENP6 inh: inhibitors of human SENP6 protease; Q9GZR1; Recombinant SENP6 catalytic domain, aminoluciferin luminescence; inhibition, % at 10 µM; hit rate 1.8% among 330,000; AID 2599;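 active = inhibition above about 50% at the single tested dose, limit read from the data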;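 note: plate controls were DMSO wells with enzyme for no effect and DMSO wells lacking enzyme for full effect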
SENP8 block-1: SENP8 (human) protease inhibition; inhibition, % at 20 µM; hit rate 0.64% among 360,000; Q96LD8; AID 602440; recombinant SENP8, Nedd8 substrate fluorescence; in the data active = inhibition mostly above about 40%, no sharp cut-off; inactive = mostly below about 27%
Target sequence (Q96LD8 whole entry, looked up): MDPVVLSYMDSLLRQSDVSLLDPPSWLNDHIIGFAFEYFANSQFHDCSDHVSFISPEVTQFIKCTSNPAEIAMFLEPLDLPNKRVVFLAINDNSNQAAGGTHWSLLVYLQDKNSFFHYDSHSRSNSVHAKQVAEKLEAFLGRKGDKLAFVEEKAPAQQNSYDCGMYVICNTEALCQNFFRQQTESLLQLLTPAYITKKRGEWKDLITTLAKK
SENP7 block: blocks the human protease SENP7; recombinant SENP7, Z-RLRGG-aminoluciferin luminescence, 40 min; AID 434973; hit rate 1.5% among 330,000; inhibition, % at 5 µM;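 active = inhibition above about 50% at the single test dose, limit read from the data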;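 note: plate controls were DMSO with enzyme for no effect and no enzyme buffer wells for full effect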
Platelet DG rel: platelet dense granule release activity. AID 1663. human platelet-rich plasma, SFLLRN dense granule ATP release, luminescence. inhibition, %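 (compounds screened at 7.5 µM in platelet-rich plasma)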. hit rate 0.22% among 300,000;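 active = mean replicate score, as percent of positive control, at or above 50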
SENP8 block-2: blocks the human protease SENP8; hit rate 1.2% among 330,000; AID 2540; Q96LD8; inhibition, % at 10 µM; purified SENP8, Z-RLRGG-aminoluciferin cleavage, luminescence; in the data active = inhibition above about 50%
SENP8 conf: confirmation of human SENP8 protease inhibitors | shares compounds with SENP7 block | Recombinant SENP8, Z-RLRGG-aminoluciferin luminescence, 60 min | inhibition, % at 12.5 µM | hit rate 40% among 6,200;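 active = mean inhibition across replicates above about 50%, limit read from the data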
SENP6 conf: human SENP6 inhibition, confirmed; hit rate 58% among 6,200; inhibition, % at 12.5 µM; recombinant SENP6, Z-RLRGG-aminoluciferin luminescence; shares compounds with SENP7 block
SENP7 confirm: confirmation of human SENP7 protease inhibitors | shares compounds with SENP7 block | recombinant SENP7, Z-RLRGG-aminoluciferin luminescence, 40 min | inhibition, % at 12.5 µM | hit rate 69% among 6,200 | AID 488917
Casp3 select: inhibits human caspase-3 in SENP selectivity test. shares compounds with SENP7 block. purified caspase-3, Z-DEVD-aminoluciferin luminescence, 60 min. inhibition, % at 12.5 µM. hit rate 60% among 6,200;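 active = mean inhibition above about 50%, limit read from the data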;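 note: plate controls were enzyme with DMSO for no effect and wells without caspase-3 for full effect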
Target sequence (P42574 28-227 limits assumed): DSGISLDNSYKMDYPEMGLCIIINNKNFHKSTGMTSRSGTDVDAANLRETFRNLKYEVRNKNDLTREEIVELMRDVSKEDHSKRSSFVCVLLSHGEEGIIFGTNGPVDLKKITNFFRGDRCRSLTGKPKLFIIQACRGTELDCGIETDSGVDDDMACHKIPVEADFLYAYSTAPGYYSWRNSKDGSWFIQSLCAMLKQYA
Luc interf: luminescence interference (SENP counter-screen); shares compounds with SENP7 block; hit rate 39% among 6,200; inhibition, % at 12.5 µM; Pre-incubated SENP8/Z-RLRGG-aminoluciferin, luciferase luminescence interference;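 active = mean inhibition above about 50% when retested at one dose, limit read from the data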;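 note: plate controls were DMSO wells with completed reaction for no effect and substrate without enzyme for full effect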
An asterisk follows results filed as active. This is a sample that favours compounds with a hit; in the whole collection about 2.4% have one here.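 Rule for the calls, unless noted: active = mean inhibition above about 50% in the one-dose retest (limit read from the data); inactive = the rest.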

Results for C=C(C)C(O)CC/C(C)=C/Cc1c(O)ccc(C(=O)/C=C/c2ccc(O)cc2)c1O (configuration not stated) ?
SENP6 inh: 88*; SENP8 block-1: 36; SENP7 block: 65*; SENP8 block-2: 90*; SENP8 conf: 97*; SENP6 conf: 96*; SENP7 confirm: 99*; Casp3 select: 37; Luc interf: 39

What do the screens show for `Cc1ccc(-c2nc3cc(Cl)ccc3o2)cc1`?
SENP6 inh: 91*; SENP8 block-1: 0; SENP7 block: 90*; Platelet DG rel: -2; SENP8 block-2: 75*; SENP8 conf: 7; SENP6 conf: 17; SENP7 confirm: 35; Casp3 select: 13; Luc interf: 6

Results for Nc1c(C(=O)O)ccc2c1C(=O)c1ccccc1C2=O ?
SENP6 inh: -9; SENP8 block-1: 29; SENP7 block: 4; Platelet DG rel: 8; SENP8 block-2: 54*; SENP8 conf: 69*; SENP6 conf: 66*; SENP7 confirm: 83*; Casp3 select: 79*; Luc interf: 73*

What do the screens show for `O=C(CCCN1C(=O)/C(=C\c2ccccc2)SC1=S)Nc1ccc(C(=O)O)cc1`?
SENP6 inh: 82*; SENP8 block-1: 10; SENP7 block: 23; Platelet DG rel: -3; SENP8 block-2: 66*; SENP8 conf: 10; SENP6 conf: 6; SENP7 confirm: 12; Casp3 select: 5; Luc interf: 13

What do the screens show for `Cc1ccc(S(=O)(=O)N2CCOC2CNC(=O)C(=O)NCc2ccncc2)cc1` (configuration not stated)?
SENP6 inh: 11; SENP8 block-1: 23; SENP7 block: 13; Platelet DG rel: -1; SENP8 block-2: 5

Results for O=C(Nc1nc2ccc(Cl)cc2s1)c1ccc(Br)o1 ?
SENP6 inh: 53*; SENP8 block-1: -274; SENP7 block: 59*; Platelet DG rel: 3; SENP8 block-2: 30; SENP8 conf: 10; SENP6 conf: 18; SENP7 confirm: 7; Casp3 select: 16; Luc interf: 6

What do the screens show for `Cc1[nH]n(-c2ccc([N+](=O)[O-])cc2)c(=O)c1C=NCCN1CCN(C(=O)C(C)C)CC1`?
SENP6 inh: 85*; SENP8 block-1: 25; SENP7 block: 78*; Platelet DG rel: 3; SENP8 block-2: 62*; SENP8 conf: 23; SENP6 conf: 28; SENP7 confirm: 39; Casp3 select: 48; Luc interf: 43

Results for COc1cc(/C=C2/SC(=O)NC2=O)ccc1OC(=O)c1ccco1 ?
SENP6 inh: 88*; SENP8 block-1: -15; SENP7 block: 85*; Platelet DG rel: -8; SENP8 block-2: 82*; SENP8 conf: 58*; SENP6 conf: 74*; SENP7 confirm: 24; Casp3 select: 61*; Luc interf: 22

How did COc1ccc2c(=O)c(-c3ccc(OC)c(OC)c3)coc2c1 do in these assays?
SENP6 inh: -26; SENP8 block-1: 25; SENP7 block: 6; Platelet DG rel: 3; SENP8 block-2: -9

What do the screens show for `CN1C[C@@H]2[C@@H]3C(=O)N(C)C(=O)[C@@H]3[C@](C)(C1=O)N2C(=O)c1ccc(Cl)cc1`?
SENP8 block-1: 11

What do the screens show for `O=C(Nc1ccccn1)c1ccc2ccccc2c1O`?
SENP6 inh: 63*; SENP8 block-1: inactive; SENP7 block: 25; Platelet DG rel: 9; SENP8 block-2: 43; SENP8 conf: 49; SENP6 conf: 45; SENP7 confirm: 76*; Casp3 select: 63*; Luc interf: 59*

What do the screens show for `CN1CCC(N(C)C(=O)COc2ccccc2Cl)CC1`?
SENP6 inh: -6; SENP8 block-1: 13; SENP7 block: -5; SENP8 block-2: -6

What do the screens show for `Cc1ccnc(NCc2ccc(Cl)cc2)c1`?
SENP6 inh: 4; SENP8 block-1: 1; SENP7 block: -2; Platelet DG rel: -5; SENP8 block-2: -11

What do the screens show for `CCOC(=O)c1c(NC(=O)C2C3CCC(O3)C2C(=O)O)sc(C)c1-c1ccc(C)cc1` (configuration not stated)?
SENP6 inh: 16; SENP8 block-1: -19; SENP7 block: 6; Platelet DG rel: 1; SENP8 block-2: 7

Results for Oc1sc(C=Nc2ccc(F)cc2)c2ccccc12 ?
SENP6 inh: -38; SENP8 block-1: -67; SENP7 block: 47; Platelet DG rel: 0; SENP8 block-2: 39

What do the screens show for `CCCC(C)NC(=O)COc1ccc(S(=O)(=O)N2CCCC2)cc1` (configuration not stated)?
SENP6 inh: 4; SENP8 block-1: 13; SENP7 block: -2; Platelet DG rel: 1; SENP8 block-2: 0

How did Cc1ccc(Nc2nc3ccccc3s2)c(C)c1 do in these assays?
SENP6 inh: 7; SENP8 block-1: 17; SENP7 block: 79*; Platelet DG rel: 0; SENP8 block-2: 62*; SENP8 conf: 77*; SENP6 conf: 73*; SENP7 confirm: 91*; Casp3 select: 54*; Luc interf: 67*

What do the screens show for `O=C(CNC(=O)c1ccccc1F)NCc1ccncc1`?
SENP6 inh: 16; SENP8 block-1: 11; SENP7 block: 9; SENP8 block-2: 5

How did CCOC(=O)c1cc2ccc(OC(=O)c3ccco3)cc2oc1=O do in these assays?
SENP6 inh: 56*; SENP8 block-1: -308; SENP7 block: 63*; Platelet DG rel: 22; SENP8 block-2: 36; SENP8 conf: 55*; SENP6 conf: 61*; SENP7 confirm: 87*; Casp3 select: 89*; Luc interf: 56*

Results for Oc1cccc(Nc2ncnc3c2oc2ccccc23)c1 ?
SENP6 inh: 70*; SENP8 block-1: -222; SENP7 block: 71*; Platelet DG rel: -2; SENP8 block-2: 62*; SENP8 conf: 64*; SENP6 conf: 66*; SENP7 confirm: 92*; Casp3 select: 69*; Luc interf: 80*

Results for C[C@H]1CCC(=O)N([C@H](COc2ccccc2)Cc2ccccc2)CC1 ?
SENP6 inh: -10; SENP8 block-1: 2; SENP7 block: 0; Platelet DG rel: 4; SENP8 block-2: 1

What do the screens show for `CN(C)c1ccc(/C=C/C(=O)c2ccc(O)cc2)cc1`?
SENP8 block-1: -434

Results for CCCCCc1ccc(-c2ccc(=O)[nH]n2)cc1 ?
SENP6 inh: 14; SENP8 block-1: 12; SENP7 block: 3; Platelet DG rel: 7; SENP8 block-2: -2
